Laboratory results taken from the supplement of paper PMC12645437, “Orthogonal IMiD-Degron Pairs Induce Selective Protein Degradation in Cells” (ACS Chemical Biology, 2025).
Over roughly 8,300 sequences, “log2 fold change of degron read counts, EGFP-low vs EGFP+ sorted cells (limma voom), compound-induced degradation” has its median near -1.1; the highest 2% begin near 3.2. The list comes from a sample in which the highest values are over-represented; it also holds similar and randomly drawn sequences.

T1: CRBN, Q96SW2
T1 chain: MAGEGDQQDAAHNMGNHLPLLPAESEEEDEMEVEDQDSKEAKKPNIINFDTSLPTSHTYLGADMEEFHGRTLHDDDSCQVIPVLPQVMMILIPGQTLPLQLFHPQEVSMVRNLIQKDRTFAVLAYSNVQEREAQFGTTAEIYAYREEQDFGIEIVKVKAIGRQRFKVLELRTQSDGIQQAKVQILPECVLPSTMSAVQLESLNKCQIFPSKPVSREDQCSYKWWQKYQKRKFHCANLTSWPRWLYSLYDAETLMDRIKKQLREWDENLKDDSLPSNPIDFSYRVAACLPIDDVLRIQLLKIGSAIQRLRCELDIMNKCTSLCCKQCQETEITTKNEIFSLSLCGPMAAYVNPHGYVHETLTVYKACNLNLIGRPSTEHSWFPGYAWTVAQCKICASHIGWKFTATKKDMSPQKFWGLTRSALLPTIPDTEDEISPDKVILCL


Target: T1, CRBN, Q96SW2
Test: log2 fold change of degron read counts, EGFP-low vs EGFP+ sorted cells (limma voom), compound-induced degradation; higher = more compound-induced degradation of the degron-EGFP fusion; degrons are variants of IKZF1/3 zinc finger 2; compound dose not given here
Conditions: Jurkat, 18 h
[1] = compound: compound 19 (5-tert-butyl-thalidomide)
[2] = compound: compound 22 (5-morpholino-thalidomide)
[3] = compound: compound 33 (diphenyl IMiD analogue)
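Further: pooled lentiviral library of zinc finger degron-EGFP fusions in mCherry-positive Jurkat cells, FACS-sorted after compound exposure, with degron abundance counted by next-generation sequencing.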

Row | Sequence | log2 fold change of degron read counts [1] | log2 fold change of degron read counts [2] | log2 fold change of degron read counts [3] | log2 fold change of degron read counts (compound: thalidomide)
1 | FGCNQCGAHFTQKGNLLRHIKL [46F_47G_49N_50Q_52G_53A_54H_55F_67L_, Q9UKT9] | -2.35 | -2.82 | -1.79 | -2.17
2 | FRCEICGHQFTQKGNLLRHIKL [46F_47R_49E_50I_52G_53H_54Q_55F_67L_, Q9UKT9] | -3.28 | -3.74 | -2.48 | -2.14
3 | FQCDVCGACFTQKGNLLRHIKL [46F_47Q_49D_50V_52G_53A_54C_55F_67L_, Q9UKT9] | -1.14 | 1.47 | 0.493 | 3.01
4 | FLCSVCGHLFTQKGNLLRHIKL [46F_47L_49S_50V_52G_53H_54L_55F_67L_, Q9UKT9] | -2.16 | -2.42 | -2.1 | -2
5 | LWCPICGFQCTQKGNLLRHIKL [46L_47W_49P_50I_52G_53F_54Q_55C_67L_, Q9UKT9] | 3.21 | 3.52 | 2.81 | 1.97
6 | LNCPICGFQCTQKGNLLRHIKL [46L_47N_49P_50I_52G_53F_54Q_55C_67L_, Q9UKT9] | 1.88 | 1.12 | 0.537 | 1.19
7 | LDCPICGFQCTQKGNLLRHIKL [46L_47D_49P_50I_52G_53F_54Q_55C_67L_, Q9UKT9] | 0.742 | 0.239 | 0.58 | 1.8
8 | LRCPICGFQCTQKGNLLRHIKL [46L_47R_49P_50I_52G_53F_54Q_55C_67L_, Q9UKT9] | 0.722 | 0.186 | 1.12 | 1.62
9 | LYCPICGFQCTQKGNLLRHIKL [46L_47Y_49P_50I_52G_53F_54Q_55C_67L_, Q9UKT9] | 3.45 | 3.56 | 2.59 | 1.87
10 | LKCPICGFQCTQKGNLLRHIKL [46L_47K_49P_50I_52G_53F_54Q_55C_67L_, Q9UKT9] | -0.0362 | -1.47 | -1.46 | 0.648
11 | LCCPICGFQCTQKGNLLRHIKL [46L_47C_49P_50I_52G_53F_54Q_55C_67L_, Q9UKT9] | 2.04 | 2.42 | 2.76 | 2.48
12 | LQCPICGFQCTQKGNLLRHIKL [46L_47Q_49P_50I_52G_53F_54Q_55C_67L_, Q9UKT9] | 1.01 | 1.71 | 1.77 | 3.45
13 | LICPICGFQCTQKGNLLRHIKL [46L_47I_49P_50I_52G_53F_54Q_55C_67L_, Q9UKT9] | 0.317 | 2.57 | 2.11 | 2.94
14 | LTCPICGFQCTQKGNLLRHIKL [46L_47T_49P_50I_52G_53F_54Q_55C_67L_, Q9UKT9] | 0.773 | 2.5 | 2.25 | 2.88
15 | LMCPICGFQCTQKGNLLRHIKL [46L_47M_49P_50I_52G_53F_54Q_55C_67L_, Q9UKT9] | 0.282 | 1.65 | 2.68 | 2.37
16 | LFCPICGFQCTQKGNLLRHIKL [46L_47F_49P_50I_52G_53F_54Q_55C_67L_, Q9UKT9] | 3.36 | 3.29 | 2.33 | 2.04
17 | FMCNVCGAQFTQKGNLLRHIKL [46F_47M_49N_50V_52G_53A_54Q_55F_67L_, Q9UKT9] | -1.96 | -1.18 | 1.65 | -0.484
18 | FYCNVCGAEFTQKGNLLRHIKL [46F_47Y_49N_50V_52G_53A_54E_55F_67L_, Q9UKT9] | 0.141 | -0.307 | -0.204 | -1.92
19 | FDCSVCGHGFTQKGNLLRHIKL [46F_47D_49S_50V_52G_53H_54G_55F_67L_, Q9UKT9] | -2.13 | -2.49 | -2.85 | -2.61
20 | FICEICGHPFTQKGNLLRHIKL [46F_47I_49E_50I_52G_53H_54P_55F_67L_, Q9UKT9] | -2.2 | -1.74 | -1.09 | -0.749
21 | FTCNQCGAFFTQKGNLLRHIKL [46F_47T_49N_50Q_52G_53A_54F_55F_67L_, Q9UKT9] | -2.21 | -2.47 | -2.04 | -1.89
22 | FMCDQCGAMFTQKGNLLRHIKL [46F_47M_49D_50Q_52G_53A_54M_55F_67L_, Q9UKT9] | -2.85 | -3.27 | -1.88 | -2.89
23 | FVCEICGRYFTQKGNLLRHIKL [46F_47V_49E_50I_52G_53R_54Y_55F_67L_, Q9UKT9] | -1.62 | -1.93 | -1.15 | -0.136
24 | LGCPICGFQCTQKGNLLRHIKL [46L_47G_49P_50I_52G_53F_54Q_55C_67L_, Q9UKT9] | 3.74 | 2.31 | 1.15 | 1.18
25 | LECPICGFQCTQKGNLLRHIKL [46L_47E_49P_50I_52G_53F_54Q_55C_67L_, Q9UKT9] | -0.146 | -0.246 | 2.16 | 3.16
26 | LHCPICGFQCTQKGNLLRHIKL [46L_47H_49P_50I_52G_53F_54Q_55C_67L_, Q9UKT9] | 2.57 | 2.67 | 2.36 | 1.96
27 | LSCPICGFQCTQKGNLLRHIKL [46L_47S_49P_50I_52G_53F_54Q_55C_67L_, Q9UKT9] | 2.31 | 2.18 | 1.54 | 1.93
28 | LACPICGFQCTQKGNLLRHIKL [46L_47A_49P_50I_52G_53F_54Q_55C_67L_, Q9UKT9] | 3.44 | 2.59 | 1.86 | 1.78
29 | LVCPICGFQCTQKGNLLRHIKL [46L_47V_49P_50I_52G_53F_54Q_55C_67L_, Q9UKT9] | 1.16 | 2.72 | 2.04 | 3.09
